An excerpt weighted towards active compounds, which were near 0.95% of everything screened.
FBPA Giardia inh: qHTS Assay for Inhibitors of Fructose-1,6-bisphosphate Aldolase from Giardia Lamblia. purified Giardia FBPA. actives 0.71% (n = 290,000). A8B2U2. Potency, µM (doses to about 59.6 µM), hits mostly inhibitors. AID 2451, 2010; further: nearly all actives have a fitted effect of over 55% in size
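40 nM FBPA preincubated 10 min at RT with compound (up to 57.5 uM final), then substrate plus GAPDH/TPI/NAD/arsenate coupling and diaphorase/resazurin added. Fluorescence read after 20 min at RT, 525/598 nm.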
LmPK inhibitor: qHTS Assay for Inhibitors of Leishmania Mexicana Pyruvate Kinase (LmPK); Q27686; purified LmPK, Kinase-Glo ATP luminescence, 1 h; Potency, µM (doses to about 57.5 µM), hits mostly inhibitors; actives 0.37% (n = 290,000); AID 1721, 2009
Target sequence (Q27686 whole entry, looked up): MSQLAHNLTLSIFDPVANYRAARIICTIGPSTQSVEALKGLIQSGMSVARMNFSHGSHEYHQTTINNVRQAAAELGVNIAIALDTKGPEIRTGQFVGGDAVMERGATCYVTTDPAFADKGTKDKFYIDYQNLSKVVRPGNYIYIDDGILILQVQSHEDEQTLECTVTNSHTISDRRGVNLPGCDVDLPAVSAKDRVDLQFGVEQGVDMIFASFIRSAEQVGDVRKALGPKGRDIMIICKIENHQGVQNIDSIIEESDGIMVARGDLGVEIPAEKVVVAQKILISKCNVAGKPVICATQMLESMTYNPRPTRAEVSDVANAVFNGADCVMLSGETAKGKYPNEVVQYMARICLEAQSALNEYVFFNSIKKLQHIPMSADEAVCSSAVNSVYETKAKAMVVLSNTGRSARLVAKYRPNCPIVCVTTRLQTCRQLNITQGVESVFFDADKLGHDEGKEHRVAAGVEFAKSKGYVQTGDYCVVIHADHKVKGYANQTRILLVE
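In 50 mM imidazole pH 7.2 with 7 mM MgCl2, LmPK (0.1 nM) turned over PEP (0.5 mM) and ADP (0.1 mM) for 1 h at room temperature. Luciferase read-out of ATP.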
TbPYK inhibitor: qHTS of Trypanosoma Brucei Inhibitors. pyruvate kinase (Trypanosoma brucei), Q57TT1. TbPYK enzyme, Kinase-Glo Plus ATP luminescence, 45 min. Potency, µM (titrated, usually from 76.8 µM), actives largely listed as inhibitors. actives 0.12% (n = 410,000). AID 624173, 2012; further: nearly all actives have a fitted effect of over 50% in size
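Luminescence from Kinase-Glo Plus, added after a 45-minute room-temperature reaction, served as the end-point read-out. The enzyme and substrate were preincubated with compound before ADP (130 uM final) initiated turnover. Concentration-effect curves came from normalized qHTS data.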
RE007 growth inh: qHTS Assay for Inhibitors of the HIV-1 protein Vpr; S. pombe RE007 Vpr strain, BacTiter-Glo ATP luminescence, 24 h; Potency, µM (doses to about 92.2 µM), most hits filed as inhibitors; actives 0.21% (n = 360,000); AID 651644, 2012; active means well fitted falling curve with a large enough effect; inconclusive means small, poorly fitted or top-dose-only effect; inactive means no such curve, though single readings can be large or run the other way; further: nearly all actives have a fitted effect of over 50% in size
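Fission yeast RE007 carrying one integrated HIV-1 vpr copy, seeded at OD 0.01 in PMG+AL medium with 23 nL pinned compound. Grown 24 h at 30 degrees; viability read by BacTiter-Glo luminescence after 5 min.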
Numbers stand for hits; i = inactive; ? = inconclusive; nt = not tested or not shown; [ ] = another dose, or the depositor's remark. Unless noted, the call rests on the fitted dose curve; in most records, active means well fitted curve in the direction sought with a large enough effect; inconclusive means small, poorly fitted or top-dose-only effect, or another doubt; inactive means no such curve, though single readings can be large; an effect the other way counts as inactive or inconclusive.

SMILES	FBPA Giardia inh	LmPK inhibitor	TbPYK inhibitor	RE007 growth inh
COc1cc(/C=C/[N+](=O)[O-])ccc1OC(=O)c1cccnc1	i	i	?	8.9µM
O=C1C=CC(=O)N1c1ccc2ccccc2c1	nt	nt	?	2.24µM
COc1ccc(C)cc1NC(=O)C1CCCCN1S(=O)(=O)c1ccccc1 (stereo unspecified)	nt	nt	i	i
COCCCn1c(C23CC4CC(CC(C4)C2)C3)n[nH]c1=S	i	i	?	i
O=C1C=CC(=O)N1c1ccc(Nc2ccccc2)cc1	nt	nt	?	11.2µM
COc1cc(/C=N/NC(=O)c2ccoc2C)ccc1O	i	?	i	i
COc1ccccc1OCC(=O)Nc1ccc(S(=O)(=O)Nc2onc(C)c2C)cc1	i	i	i	i
CCCCN=Cc1c(C)[nH]n(-c2ccccc2)c1=S	?	?	7.9µM	i
O=C(Nc1ccc(-n2cnnn2)cc1)c1cn2ccccc2n1	i	i	i	i
C/C(=N\NC(=O)c1cccc(S(=O)(=O)N2CCOCC2)c1)c1ccc(C#N)cc1	i	i	i	i
N#C/C(C(=O)c1ccccc1)=C1/CCCCCN1	i	i	i	28.2µM
COc1ccc(N2C(=O)CC(N3CCC(O)(c4cccc(C(F)(F)F)c4)CC3)C2=O)cc1 (stereo unspecified)	i	i	i	31.6µM
COc1ccc(-n2nc(C(=O)Nc3ccc(Br)cc3C)c3c4ccccc4n(C)c3c2=O)cc1	nt	nt	i	nt
C[C@H]1[C@@H]2Cc3ccc(O)cc3[C@]1(C)CCN2C	nt	nt	i	nt
O=C(CCNc1cccc(F)c1)c1cccc([N+](=O)[O-])c1	i	i	i	?
CCOC(=O)c1cc(-c2ccccc2)n(CC(=O)Nc2ccc(OC)cc2OC)c1C	nt	nt	i[15.4 µM]	nt
CCOC(=O)c1ccc(N2C(=O)CC(N3CCC(O)(c4ccc(Br)cc4)CC3)C2=O)cc1 (stereo unspecified)	i	i	i	i
O=c1cc(-c2ccccc2F)oc2ccccc12	i	i	i	63.1µM
S=c1[nH]nc(C2CC2c2ccc(Cl)cc2)n1-c1ccc(Cl)cc1 (stereo unspecified)	i	i	?	i
CC(=O)Nc1ccc(-n2cc(-c3ccccc3)[nH]c2=S)cc1	i	?	3.2µM	i
Cc1ccc(C)c(NC(=O)Cn2cc(S(=O)(=O)N3CCCC3)c(S(=O)(=O)N3CCCC3)c2)c1	nt	nt	i	nt
O=C1C(=O)c2ccccc2C(O)=C1CC=C(Cl)Cl	nt	nt	i	?
CC(=O)NC1[C@H]([C@H](O)[C@H](O)CO)OC(C(=O)O)=C[C@H]1N=C(N)N (stereo partly specified)	nt	nt	i	nt
COc1cc(-c2ccc(N=Nc3ccc4c(S(=O)(=O)O)cc(S(=O)(=O)O)c(N)c4c3O)c(OC)c2)ccc1N=Nc1ccc2c(S(=O)(=O)O)cc(S(=O)(=O)O)c(N)c2c1O	14.1µM	nt	nt	nt
C[N+]1(C)CCN(C[C@@](O)(c2ccccc2)C2CCCCC2)CC1	nt	nt	i	nt
SMILES	FBPA Giardia inh	LmPK inhibitor	TbPYK inhibitor	RE007 growth inh
CCOc1ccc(S(=O)(=O)N2CCCCC2)cc1NC(=O)CN1C(=O)NC(C)(c2ccc(C)cc2)C1=O (stereo unspecified)	nt	nt	i	i
CCN1C(=O)/C(=C\c2ccc([N+](=O)[O-])s2)C(=O)NC1=S	11µM	i	nt	nt
Cc1ccc(C(=O)CCS(=O)(=O)c2ccc(Br)cc2)cc1	i	i	i	i
Cc1ccc(N2C(=O)CC(Sc3nc4ccccc4o3)C2=O)cc1Cl (stereo unspecified)	i	i	i	10µM
C/C(CC(=O)N1CCCC1)=N\NC(=O)c1cc2ccccc2cc1O	12.6µM	i	i	i
CC(C)C[C@@H](NC(=O)[C@@H](COC(C)(C)C)NC(=O)[C@H](Cc1ccc(O)cc1)NC(=O)[C@@H](CO)NC(=O)[C@@H](Cc1c[nH]c2ccccc12)NC(=O)[C@@H](Cc1cnc[nH]1)NC(=O)[C@@H]1CCC(=O)N1)C(=O)N[C@H](CCCN=C(N)N)C(=O)N1CCC[C@H]1C(=O)NNC(N)=O	nt	nt	i	nt
O=C(OC1CC2CC1[C@H]1CCCCN1C2=O)N1CCC(c2ccccc2)CC1 (stereo partly specified)	nt	nt	i	i
Cc1nn(C(C)C(=O)NCc2cccc(F)c2)c(=O)c2c1sc1ccccc12 (stereo unspecified)	nt	nt	i	nt
COc1ccc(CN(C)CCc2ccccn2)cc1OC	6.3µM	i	i	i
CC(=O)Nc1ccc2c(c1)Cc1cc(N3C(=O)C=CC3=O)ccc1-2	nt	nt	?	4.5µM
COc1ccc(N2C(=O)CC(N3CCN(c4ccc(S(=O)(=O)N5CCCC5)cc4)CC3)C2=O)cc1 (stereo unspecified)	i	i	i	i
O=[N+]([O-])c1ccc(C=Nc2ccccc2)cc1	nt	nt	i	i[18.4 µM]
CCCCN(Cc1ccco1)C(=O)C1CCCN(c2ncnc3c2nc2n3CCCCC2)C1 (stereo unspecified)	nt	i	i	i
COC1=C(C(=O)O)N2C(=O)[C@@H](NC(=O)C(N)C3C=CCC=C3)[C@H]2SC1 (stereo partly specified)	nt	nt	i	nt
Cc1csc(NC(=O)c2cccn2C)n1	nt	18µM	i	i
Oc1c(C(c2ccccc2)N2CCOCC2)sc2nc(-c3ccco3)nn12 (stereo unspecified)	nt	nt	i	nt
O=S(=O)(Nc1cccc2cccnc12)c1ccccc1	18µM	i	i	i
CCOCCc1nn2c(=O)cc(COC(=O)c3ccccc3NC(=O)CC(C)C)nc2s1	nt	nt	i	nt
COc1cc(/C=N/NC(=O)c2nonc2C)ccc1O	i	14µM	i	i
CC(=O)Nc1ccc(S(=O)(=O)Nc2cccc3cccnc23)cc1	i	i	i	i
CCOC(=O)c1c(C)[nH]c(C2=NNC(=NC3CC3)SC2)c1C	i	i	7.9µM	i
CC1(C(=O)NS(=O)(=O)C2CC2)CCCN(C(=O)c2ccco2)C1 (stereo unspecified)	nt	nt	i	i
O=C(Nc1ccc(NC(=O)C2CC2)nc1)c1ccccn1	i	14µM	i	i
Cc1cccc(/C(N)=N/OC(=O)c2ccc(Cl)cc2Cl)c1	i	7.9µM	?	i
COc1ccc(N2C(=O)CC(N3CCCCC3)C2=O)cc1 (stereo unspecified)	i	i	i	17.8µM
SMILES	FBPA Giardia inh	LmPK inhibitor	TbPYK inhibitor	RE007 growth inh
Cc1c(C=O)c(Cl)n(C)c(=O)c1C#N	9.98µM	i	i	i
COc1cc(/C=N/NC(=O)c2cccnc2)ccc1OC(=O)c1ccc([N+](=O)[O-])cc1	i	i	i	i
O=C(CCNc1ccc(Cc2ccncc2)cc1)c1cccc([N+](=O)[O-])c1	i	i	i	35µM
Cc1ccc(/C=C/C(=O)NC2CCCCCCC2)o1	i	i	7.9µM	i
COC(=O)c1ccc(Cn2c(SCc3ccccc3)nc3ccncc32)cc1	nt	nt	i	nt
Cc1csc(NC(=O)c2ccc(C(=O)Nc3nc(C)cs3)cc2)n1	i	i	nt	nt

Screens from PubChem.
